Compounds with a hit are over-represented: about 2.4% of the library has one in this group of screens.
D2 PAM-1 = positive allosteric modulators of human D2 dopamine receptor | P14416 | DiscoveRx D2 beta-arrestin cells, luminescence, 90 min; 100% = 57 uM dopamine signal | potentiation, % (concentration not given with the values) | hit rate 0.23% among 360,000; in the data active = potentiation above about 50%; inconclusive = mostly about 30% to 49%
Target sequence (P14416 whole entry, looked up): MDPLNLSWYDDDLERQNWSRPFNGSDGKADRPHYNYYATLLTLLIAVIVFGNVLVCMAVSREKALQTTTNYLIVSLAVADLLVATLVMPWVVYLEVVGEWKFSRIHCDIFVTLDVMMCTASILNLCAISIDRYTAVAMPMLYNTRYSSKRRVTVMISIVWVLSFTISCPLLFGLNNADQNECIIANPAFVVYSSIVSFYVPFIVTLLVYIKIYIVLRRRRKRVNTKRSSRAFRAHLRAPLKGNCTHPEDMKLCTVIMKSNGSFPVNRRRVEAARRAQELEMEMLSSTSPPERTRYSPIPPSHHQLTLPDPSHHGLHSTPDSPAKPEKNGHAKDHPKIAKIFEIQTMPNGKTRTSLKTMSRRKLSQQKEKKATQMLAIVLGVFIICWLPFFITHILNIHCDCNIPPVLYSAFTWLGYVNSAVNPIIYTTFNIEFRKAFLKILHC
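PathHunter D2 cells, attached overnight at 37 deg C, received compound in DMSO plus dopamine at EC20 (50 nM final) for 90 min at 37 deg C. Beta-arrestin recruitment was read as luminescence after 1 h with detection reagent at ambient temperature.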
D2 antag = D2 dopamine receptor (human) antagonism | P14416 | inhibition, % at 10 µM | HEK293 TREx D2 cells, calcium flux, dopamine EC80 | hit rate 2% among 340,000; in the data active = inhibition above about 30%; inactive = below that, where a call was filed
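Calcium mobilization kinetics were recorded at 1 s intervals in tetracycline-induced HEK293 T-REx D2 cells, first for 180 s after compound addition and then 180 s after EC80 dopamine.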
D2 ag-1 = agonists of human D2 dopamine receptor (beta-arrestin). P14416. DiscoveRx PathHunter D2 beta-arrestin, luminescence, 90 min; 100% = 57 uM dopamine signal. activation, % (concentration not given with the values). hit rate 0.084% among 360,000; in the data active = activation above about 40%; inconclusive = between about 15% and that limit
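Agonist mode: compounds alone added to overnight-plated D2 PathHunter cells for 90 min at 37 C, with 57 uM final dopamine (EC100) defining full response. Beta-arrestin recruitment detected by chemiluminescent reagent, read after 1 h at ambient temperature.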
D2 ag-2 = activates the human D2 dopamine receptor. activation, % at 2 µM. HEK293 T-REx D2 cells, calcium flux agonist mode. P14416. hit rate 0.53% among 340,000;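 active = activation over 3 SD above normal in the single-dose calcium agonist read, cut at about 30% in these data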
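Tetracycline-induced HEK293 Trex cells with D2 receptor force-coupled to calcium signaling, plated overnight at 30 C and loaded with no-wash calcium dye. Calcium flux read kinetically for 180 s after compound addition; responses flag agonists.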
D2 PAM-2 = positively modulates the human D2 dopamine receptor allosterically. hit rate 0.34% among 340,000. potentiation, % at 10 µM. AID 485347. HEK293 T-REx D2, calcium flux, EC20 dopamine potentiation;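 active = potentiation over 3 SD above the plate norm, cut at about 30% in these data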
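Potentiation of an EC20 dopamine calcium response measured kinetically over 180 s, after a preceding 180 s compound-only read flagging agonists. Cells: inducible Hek293 Trex D2 line, 4000/well, cultured overnight at 30 C before dye loading.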
Each line names hits and unclear results; the compound was inactive in the other large screens; ! = not active in a repeat.

OCCNC(=S)Nc1ccc2nsnc2c1	D2 antag 30.7
Cc1cc(C)c(S(=O)(=O)NCCc2sc3nc(-c4ccc(F)cc4)nn3c2C)c(C)c1	none (no result: D2 PAM-1, D2 antag, D2 ag-1)
Cn1c(=O)n(C)c2cc(CNCc3ccccc3Cl)ccc21	none (no result: D2 PAM-1, D2 antag, D2 ag-1)
COC(=O)COc1ccc(NC(=O)Cn2nc(-c3ccccc3)c3ccccc3c2=O)cc1	none
Cc1cc(C)c(NC(=O)CN2C(=O)NC(CCc3ccccc3)C2=O)c(C)c1 (stereo unspecified)	D2 antag 32
Cc1nc(SCC(=O)Nc2cccc(Cl)c2)n[nH]1	D2 PAM-2 30
O=C(Nc1nc2c(s1)CN(Cc1ccccc1)CC2)c1cccc(S(=O)(=O)N2CCc3ccccc32)c1	D2 antag 41
COC(=O)c1cccc(-c2ccc(/C=N/N3C(=O)C4C5C=CC(C6CC56)C4C3=O)o2)c1 (stereo unspecified)	D2 antag 32
O=C(NCCc1ccccc1)C(=O)NCC(c1ccc2c(c1)OCO2)N1CCOCC1 (stereo unspecified)	none (no result: D2 PAM-1, D2 antag, D2 ag-1, D2 ag-2)
O=C(Cc1ccc(F)cc1)NCc1ccc2c(c1)CCN2C(=O)c1ccc(F)cc1	none (no result: D2 PAM-1, D2 antag, D2 ag-1)
COc1ccc(C)cc1-n1nnc(-c2nc(-c3ccccc3Cl)no2)c1N	none (no result: D2 PAM-1, D2 antag, D2 ag-1)
Cc1ccccc1C(=O)Nc1cccc(C(=O)Nc2ccccc2C(=O)O)c1	D2 PAM-2 33.3
O=C(Nc1cccnc1)c1cc(-c2ccc(Cl)cc2Cl)on1	D2 antag 35
COCCCN(C(=S)Nc1cccc(Cl)c1)C(C)c1ccncc1 (stereo unspecified)	D2 antag 30.3
Cc1cc(SCC(=O)N(C)c2c(N)n(Cc3ccccc3)c(=O)[nH]c2=O)nc2ccccc12	D2 antag 38
CC(=O)C(C(C)=O)c1c(Cl)c(O)c(O)c2c(C(=O)c3ccccc3)coc12	D2 PAM-1 103, D2 ag-1 inconclusive
CCOc1ccccc1Nc1ccc2cc(S(=O)(=O)N3CCCCC3)ccc2n1	none (no result: D2 PAM-1, D2 antag, D2 ag-1)
Cc1cc(C)nc(NC(=S)Nc2cccc(F)c2)c1	none
Cc1ccccc1NC(=O)NCCCN1CCN(c2ccccc2F)CC1	none (no result: D2 PAM-1, D2 antag, D2 ag-1, D2 ag-2)
COCCn1c(=S)[nH]c2cc(C(=O)N3CCN(c4cccc(Cl)c4)CC3)ccc2c1=O	none (no result: D2 antag, D2 ag-2, D2 PAM-2)
CCS(=O)(=O)N1CCC2(CC1)OC(=O)C(C)=C2C(=O)NCc1ccccc1C	none (no result: D2 PAM-1, D2 antag, D2 ag-1)
Cc1[nH]n2c(=O)c3c(nc2c1-c1ccc(F)cc1)CCCC3	D2 antag 36
CC(C)(CN1CCN(Cc2ccccc2)CC1)NS(=O)(=O)c1ccccc1	D2 antag 40.7
O=[N+]([O-])c1nn(-c2ccc3c(c2)OCCO3)n(O)c1=NCc1ccccc1Cl	D2 PAM-1 54.3
Cc1ccc(NC(=O)COc2ccc(-n3cnnn3)cc2)cc1C	D2 antag 42
COc1ccc(Cl)cc1C(=O)O/N=C(\N)c1ccccn1	D2 PAM-1 63!, D2 ag-1 inconclusive
CCCOc1cccc(C(=O)N(Cc2cc(OC)c(OC)c(OC)c2)C2CCS(=O)(=O)C2)c1 (stereo unspecified)	none (no result: D2 PAM-1, D2 antag, D2 ag-1, D2 ag-2)
O=C(CBr)c1ccc([N+](=O)[O-])c(CS(=O)(=O)c2ccc(Cl)cc2)c1	D2 ag-1 53.9
CC(=O)c1ccc(OCC(=O)NC(=O)NC2CCCC2)cc1	none (no result: D2 antag, D2 ag-2, D2 PAM-2)
COc1cc(NS(=O)(=O)c2ccc(NC(=O)/C(=C\c3ccccc3OC)NC(=O)c3ccccc3)cc2)nc(OC)n1	D2 antag 32
c1ccc2c(c1)Nc1cc3ccccc3cc1O2	D2 PAM-1 91, D2 ag-1 inconclusive (no result: D2 antag, D2 ag-2, D2 PAM-2)
Clc1ccc(-c2csc(N/N=C/c3ccc4c(c3)OCO4)n2)cc1	D2 antag 34.8
Cc1cccc(Cn2nnc3c(=O)[nH]c(C4CCN(C(=O)c5ccc(F)cc5)CC4)nc32)c1	none (no result: D2 PAM-1, D2 antag, D2 ag-1)
CC(O)CNCCNCc1c(OCc2ccccc2)ccc2ccccc12 (stereo unspecified)	D2 PAM-2 32
CC(C)(C)C(=O)NC(=S)NNC(=O)c1ccc(-c2ccccc2)cc1	D2 antag 63.6, D2 ag-2 90.1
O=C(Nc1ccc(Br)cc1F)c1ccc2nc(CCc3ccccc3)oc2c1	none (no result: D2 PAM-1, D2 antag, D2 ag-1, D2 PAM-2)
O=[N+]([O-])c1cc(-c2n[nH]c(-c3ccccc3)n2)cc([N+](=O)[O-])c1	D2 PAM-1 53
COc1ccc(C2C=C(c3ccccc3)Nc3nc(NC(=O)c4cccc([N+](=O)[O-])c4)nn32)cc1 (stereo unspecified)	none (no result: D2 PAM-1, D2 antag, D2 ag-1, D2 PAM-2)
Cc1ccccc1-c1nc(CN2CCC(C(=O)NCc3ccccc3Cl)CC2)c(C)o1	none (no result: D2 PAM-1, D2 antag, D2 ag-1, D2 PAM-2)
Cc1cc(C)c(CN2CCC(n3nccc3NC(=O)c3ccccc3Cl)CC2)cc1C	none
CCOC(=O)N1CCN(C(=O)c2ccc(Cn3c(=S)[nH]c4cc5c(cc4c3=O)OCO5)cc2)CC1	D2 antag 31.2
CN1CCN(c2oc(-c3ccccc3Cl)nc2S(=O)(=O)c2ccccc2)CC1	D2 antag 79
O=c1oc(-c2ccco2)nc2ccccc12	D2 antag 36.3
O=C(NCc1ccccc1F)c1cccc(NC(=O)N2CCSc3ncccc32)c1	none (no result: D2 PAM-1, D2 antag, D2 ag-1)
COc1n[nH]c(C(=O)Nc2cc(Cl)ccc2Cl)c1[N+](=O)[O-]	D2 antag 32
CCCN1C(=O)C2(c3ccccc31)c1c(oc3ccc(C)cc3c1=O)C(=O)N2CCOC (stereo unspecified)	none (no result: D2 PAM-1, D2 antag, D2 ag-1)
O=C(c1ccc(S(=O)(=O)Nc2ccccc2)cc1)N1CCC1	none
N#CC1=C(N)N2C(=C(C#N)C1c1ccc(Br)cc1)Nc1ccccc12 (stereo unspecified)	none
Cc1c(Cl)cccc1NC(=O)CC1SCCNC1=O (stereo unspecified)	none
C[C@@H]1C2CC(C/C2=N\NC(=O)c2ccncc2)C1(C)C (stereo partly specified)	D2 antag 36
Cc1ccccc1/C=N/NC(=O)c1cccnc1	none
COc1ccccc1N1CCN(C(=O)CCn2cnc3onc(-c4ccc(F)cc4)c3c2=O)CC1	none (no result: D2 PAM-1, D2 antag, D2 ag-1)
Clc1ccccc1OCCN1CCCCC1	D2 antag 44
COCc1cc(C)n(CC(=O)N2CCCC2)c(=O)c1C#N	D2 antag 30.8
CCOc1ccc(NC(=O)C23CC4CC(C2)CC(c2ccccc2)(C4)C3)cc1	D2 antag 31
O=[N+]([O-])c1nn(-c2ccccc2)n(O)c1=NCCc1ccccc1	D2 PAM-1 161, D2 ag-1 inconclusive
CCCN1CCN(CCNC(=O)Nc2ccc(OC)cc2OC)CC1	none (no result: D2 PAM-1, D2 antag, D2 ag-1)
CCn1c(=O)cc(OCC(=O)NCCCN2CC(C)CC(C)C2)c2ccccc21 (stereo unspecified)	D2 antag 58
COC(=O)c1ccccc1NC(=O)CN1CCN(C23CC4CC(CC(C4)C2)C3)CC1	D2 antag 72.2
CC1CCN(C(=O)Cn2c(=O)n(CCCCCC(=O)NCc3ccccc3Cl)c(=O)c3sccc32)CC1	none (no result: D2 PAM-1, D2 antag, D2 ag-1)
CCC(C)NC(=O)c1cnn2c(C)c3c(nc12)CCCC3 (stereo unspecified)	D2 PAM-2 33
